“And” between values parts separate entries of the source, which are not always exact repeats. Equal values may be shown once. About 2,000 (36%) of roughly 5,500 compounds were called active. Not shown: some 18% with an inconclusive outcome. No stated cut-off is given here; in the data, active means normalized growth mostly below about 0.91 (no sharp cut-off); inconclusive means no clear call, values can overlap the other calls; inactive means mostly above about 0.92. Some of the results follow.
Experiment: chemical genetic growth profiling, strain panel (AID 1159580);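 further: tested at 20 µM; growth read once vehicle control cultures reached saturation at 30 °C; 1 = growth at the plate median or of vehicle wells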
Settings: S. cerevisiae deletion strains, growth OD

Measured: normalized growth

Clc1ccc(CSC(Cn2ccnc2)c2ccc(Cl)cc2Cl)cc1 (stereo not given)
active: locus YAL021C, strain ccr4, stronger effect = lower value 0.067 | locus YAL026C, strain drs2, stronger effect = lower value 0.0648 | locus YAL030W, strain snc1, stronger effect = lower value 0.0596 | locus YBL061C, strain skt5, stronger effect = lower value 0.062 | locus YBR009C, strain hhf1, stronger effect = lower value 0.0601 | locus YBR021W, strain FUR4, stronger effect = lower value 0.0857 | locus YBR023C, strain chs3, stronger effect = lower value 0.0649 | locus YBR171W, strain sec66, stronger effect = lower value 0.076 | locus YBR229C, strain ROT2, stronger effect = lower value 0.0457 | locus YBR231C, strain swc5, stronger effect = lower value 0.064 | locus YBR279W, strain paf1, stronger effect = lower value 0.064 | locus YCL011C, strain gbp2, stronger effect = lower value 0.0611 | locus YCL016C, strain dcc1, stronger effect = lower value 0.0681 | locus YCL029C, strain bik1, stronger effect = lower value 0.0583 | locus YCL069W, strain vba3, stronger effect = lower value 0.0628 | locus YCR088W, strain abp1, stronger effect = lower value 0.0629 | locus YDL005C, strain med2, stronger effect = lower value 0.0743 | locus YDL035C, strain GPR1, stronger effect = lower value 0.0497 | locus YDL040C, strain nat1, stronger effect = lower value 0.059 | locus YDL074C, strain BRE1, stronger effect = lower value 0.0766 | locus YDL101C, strain DUN1, stronger effect = lower value 0.0543 | locus YDL134C, strain PPH21, stronger effect = lower value 0.048 | locus YDL185W, strain tfp1, stronger effect = lower value 0.0566 | locus YDL192W, strain arf1, stronger effect = lower value 0.0601 | locus YDR001C, strain nth1, stronger effect = lower value 0.0613 | locus YDR069C, strain doa4, stronger effect = lower value 0.0624 | locus YDR101C, strain arx1, stronger effect = lower value 0.0606 | locus YDR137W, strain rgp1, stronger effect = lower value 0.102 | locus YDR150W, strain NUM1, stronger effect = lower value 0.0543 | locus YDR159W, strain sac3, stronger effect = lower value 0.0874 | locus YDR162C, strain NBP2, stronger effect = lower value 0.0476 | locus YDR195W, strain ref2 0.129 | locus YDR297W, strain sur2, stronger effect = lower value 0.0568 | locus YDR318W, strain mcm21, stronger effect = lower value 0.0592 | locus YDR334W, strain swr1, stronger effect = lower value 0.0638 | locus YDR335W, strain msn5, stronger effect = lower value 0.0624 | locus YDR388W, stronger effect = lower value 0.0553 | locus YDR392W, strain spt3, stronger effect = lower value 0.0838 | locus YDR502C, strain sam2, stronger effect = lower value 0.0567 | locus YEL003W, strain gim4, stronger effect = lower value 0.054 | locus YEL037C, strain rad23, stronger effect = lower value 0.0579 | locus YEL061C, strain CIN8 (second series), stronger effect = lower value 0.0613 | locus YEL061C, strain CIN8, stronger effect = lower value 0.0475 | locus YER015W, strain faa2, stronger effect = lower value 0.0623 | locus YER016W, strain bim1, stronger effect = lower value 0.061 | locus YER110C, stronger effect = lower value 0.0729 | locus YER111C, strain swi4, stronger effect = lower value 0.0739 | locus YER155C, strain BEM2 (second series), stronger effect = lower value 0.0999 | locus YER155C, strain BEM2, stronger effect = lower value 0.0594 | locus YER167W, strain BCK2, stronger effect = lower value 0.0492 | locus YFR010W, strain ubp6, stronger effect = lower value 0.0712 | locus YGL078C, strain dbp3, stronger effect = lower value 0.0667 | locus YGL086W, strain mad1, stronger effect = lower value 0.0535 | locus YGL167C, strain pmr1, stronger effect = lower value 0.0756 | locus YGL173C, strain kem1, stronger effect = lower value 0.0697 | locus YGL227W, strain vid30, stronger effect = lower value 0.065 | locus YGL240W, strain doc1, stronger effect = lower value 0.0922 | locus YGL248W, strain PDE1, stronger effect = lower value 0.0451 | locus YGL253W, strain hxk2, stronger effect = lower value 0.0562 | locus YGR078C, strain PAC10, stronger effect = lower value 0.0475 | locus YGR135W, strain pre9, stronger effect = lower value 0.0572 | locus YGR229C, strain SMI1, stronger effect = lower value 0.0582 | locus YGR252W, strain gcn5, stronger effect = lower value 0.112 | locus YHR013C, strain ard1, stronger effect = lower value 0.101 | locus YHR027C, strain rpn1, stronger effect = lower value 0.0633 | locus YHR030C, strain SLT2, stronger effect = lower value 0.0493 and 0.0968 | locus YHR079C, strain IRE1 (second series), stronger effect = lower value 0.0556 | locus YHR079C, strain IRE1, stronger effect = lower value 0.104 | locus YHR094C, strain hxt1, stronger effect = lower value 0.0572 | locus YHR129C, strain ARP1, stronger effect = lower value 0.0541 | locus YHR142W, strain chs7, stronger effect = lower value 0.0779 | locus YHR200W, strain rpn10, stronger effect = lower value 0.0594 | locus YIL066C, strain RNR3, stronger effect = lower value 0.047 | locus YIL073C, strain SPO22, stronger effect = lower value 0.109 | locus YIL125W, strain kgd1, stronger effect = lower value 0.0629 | locus YIR030C, strain dcg1, stronger effect = lower value 0.0572 | locus YJL092W, strain hpr5, stronger effect = lower value 0.0607 | locus YJL095W, strain BCK1 (second series), stronger effect = lower value 0.0571 | locus YJL095W, strain BCK1, stronger effect = lower value 0.0582 and 0.0962 | locus YJL115W, strain asf1, stronger effect = lower value 0.0715 | locus YJL129C, strain trk1, stronger effect = lower value 0.0907 | locus YJL134W, strain LCB3, stronger effect = lower value 0.0474 | locus YJL154C, strain vps35, stronger effect = lower value 0.0605 | locus YJL164C, strain tpk1, stronger effect = lower value 0.0651 | locus YJL166W, strain qcr8, stronger effect = lower value 0.0602 | locus YJL168C, strain set2, stronger effect = lower value 0.0557 | locus YJL187C, strain SWE1 (second series), stronger effect = lower value 0.0452 | locus YJL187C, strain SWE1, stronger effect = lower value 0.0595 | locus YJR043C, strain POL32, stronger effect = lower value 0.0608 | locus YJR066W, strain TOR1, stronger effect = lower value 0.00124
